# PG9 binder: binders of HIV-1 gp120 antibody PG9, primary screen, biochemical, TR-FRET; HIV-1 gp120 / PG9 antibody interaction; TR-FRET gp120-PG9 antibody binding; inhibition, % at 6.7 µM; actives 0.43% (n = 360,000); AID 624416, 2012; in the data active = inhibition above about 8.5%
# AI-2 QS modul: Vibrio harveyi AI-2 quorum sensing modulators, primary screen, JMH597 strain, luminescence/OD600 ratio; activity change, % at 7.5 µM; actives 0.4% (n = 300,000); Vibrio harveyi JMH597 AI-2 luminescence/OD600 ratio, 9 h; active compounds read low; strain lacks LuxN and CqsS sensors; 0 = neutral-control median; AID 2094, 2009; in the data active = activity change below about -75%, passing the limit was not always enough; inconclusive = no clear call, values can overlap the other calls;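 also: luminescence divided by OD600 gain over 9 h not by final OD600 alone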
# FXN GAA850 act: FXN promoter activators, primary screen, cell-based, luciferase luminescence, HEK293 lucGAA850 | activation, % at 6 µM | AID 540364, 2011 | actives 0.56% (n = 360,000) | HEK293 lucGAA850 FXN promoter luciferase reporter, 24 h; percent of 10 µM SAHA response;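 active = activation above the average of all compounds screened plus 3 SD, cutoff fixed separately per campaign, cut at about 7.5% in these data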
# HSP90 inh: HSP90 inhibitors, primary screen, cell lysate, luminescence | Rabbit reticulocyte lysate, luciferase refolding luminescence, 3 h | AID 1789, 2009 | actives 0.91% (n = 290,000) | inhibition, % at 5.6 µM | Heat shock protein HSP 90 (rabbit reticulocyte lysate; luciferase refolding);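 active = inhibition above the screen-wide mean plus 3 SD, computed separately per campaign, cut at about 16% in these data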;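 also: inhibitors lower the luminescence because luciferase stays unfolded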
# SMARCA2 activ: SMARCA2 (BRM) function activators, primary screen, cell-based, luminescence, high throughput; activation, % at 9.1 µM; actives 1% (n = 370,000); AID 652017, 2013; MG213 cells, MMTV-luciferase reporter, dexamethasone, overnight; in the data active = activation above about 7.8%
# HSF1 inhib: HSF1 inhibitors in luciferase reporter cells, primary screen, cell-based, NIH3T3, luminescence; NIH3T3-HGL HSE-luciferase, MG132-induced, luminescence 8 h; active compounds read low; activity change, negative = inhibition, % at 7.5 µM (by protocol); actives 0.77% (n = 300,000); AID 2098, 2009;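 active = more than half of replicate wells show activity change below -50%, luminescence cut by over half; inconclusive = some wells, but at most half, below -50%; inactive = no replicate well below -50%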;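 also: luciferase reports HSF-1 transcriptional activity via heat shock element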
# PG9 bind confirm: binders of anti-gp120 antibody PG9, confirmation, biochemical, TR-FRET | shares compounds with PG9 binder | TR-FRET PG9 antibody binding | inhibition, % at 6.7 µM | actives 90% (n = 1,500); in the data active = inhibition above about 9%
# PGV04 counter: binders of control antibody PGV04, counter-screen for PG9 antibody binder project, biochemical, TR-FRET, distinct HIV envelope site | shares compounds with PG9 binder | TR-FRET PGV04 antibody-gp120 binding | inhibition, % at 6.7 µM | actives 95% (n = 1,500) | AID 651604, 2012; in the data active = inhibition above about 9.5%
# Hits are given with their value; n = inactive; u = inconclusive; x = no result shown. Compounds with a hit are over-represented: about 3.4% of the library has one in this group of screens.
SMILES,PG9 binder,AI-2 QS modul,FXN GAA850 act,HSP90 inh,SMARCA2 activ,HSF1 inhib,PG9 bind confirm,PGV04 counter
CCCCOc1ccc(C2C(C(=O)c3ccc(C)o3)=C(O)C(=O)N2Cc2ccco2)cc1 (stereo not drawn),18.7,n,n,n,n,u,22.5,27.2
COc1ccccc1C(=O)Nc1ccc2c(C)cc(=O)oc2c1,17,n,n,n,n,n,20,30
COC(=O)[C@]12C[C@H](CC(=O)NCCCN3CCCC3=O)C(=O)N(Cc3ccc4c(c3)OCO4)C1=C[C@H](C(C)(C)C)O[C@@H]2C,n,x,x,x,n,x,x,x
CC(=O)c1ccc(N2CCN(S(=O)(=O)c3ccc4c(c3)NC(=O)CO4)CC2)cc1,22.1,n,n,n,n,n,28.4,39.0
Cc1cccc(C)c1NC(=S)N(CCc1ccncc1)C(C)C,n,n,n,n,n,n,x,x
O=C(CSc1ncccc1-c1nc2ccccc2[nH]1)N1CCc2ccccc21,13.9,n,n,n,n,n,20.9,33.0
O=C1COc2ccc(C(=O)COC(=O)c3ncc(Cl)c(Cl)c3Cl)cc2N1,10.7,x,n,x,n,n,17.5,27.4
CN(C(=O)CCc1cn(C)c2ccccc12)c1ccc(Oc2cccnc2)cc1,n,x,x,x,n,x,x,x
COCCNc1nc2sc3c(c2c(=O)n1Cc1ccco1)CCCCC3,8.7,n,n,n,n,n,10.2,11.0
CCn1c(SCC(=O)NN=Cc2c[nH]c3ccccc23)nc2ccccc21,x,x,x,x,n,x,x,x
O=C(CNC(=O)c1ccccc1)NCC(=O)OCC(=O)c1ccc(F)cc1,n,n,n,n,n,n,x,x
O=C1OC(c2ccccc2)(c2cc(Br)ccc2O)c2ccccc21 (stereo not drawn),n,x,n,x,n,x,x,x
Cc1cc(C)c2nc(-c3ccccn3)cc(C(=O)Nc3cc(C)on3)c2c1,17,n,n,n,n,n,19,27
Cc1ccc(NC(=O)CSC2=NN3CCCC(=O)N=C3S2)c(C)c1,n,n,n,n,n,n,x,x
CCOC(=O)C(Cc1ccccc1)CP(=O)(OC)[C@@H](C)NC(=O)OCc1ccccc1 (stereo partly drawn),x,x,x,x,n,x,x,x
C[C@H](CO)N1C[C@H](C)[C@@H](CN(C)C(=O)NC2CCCCC2)OCc2cn(nn2)CCCC1=O,n,x,x,x,n,x,x,x
O=C(COC(=O)c1ccccc1SCC(=O)NC1CCS(=O)(=O)C1)NC1CCS(=O)(=O)C1 (stereo not drawn),n,n,n,n,n,n,x,x
Cc1ccc(-c2cc(C(=O)N(C)Cc3cnn(C)c3C)c3cc(Br)ccc3n2)cc1,21,n,n,n,n,n,25,30
COc1ccc(C(C(=O)N(C)C2CCCC2)N(Cc2ccc(F)cc2)C(=O)c2ncn[nH]2)cc1OC (stereo not drawn),x,x,x,x,n,x,x,x
Cn1c(C(=O)NC2CCCCC2)cc2c(=O)n(C)c3ccccc3c21,12,n,n,n,n,n,15,26
CCc1ccccc1NC(=O)CC1S/C(=N\c2nccs2)N(CC)C1=O (stereo not drawn),15,n,n,n,n,n,9.0,12
Cc1ccc(NC(=O)CN2C(=S)NC(C)(C)CC2C)cc1Cl (stereo not drawn),n,n,n,n,n,x,x,x
COc1ccc(-c2nnc(SCc3nc4ccccc4c(=O)[nH]3)o2)cc1,8.9,n,n,n,n,n,12,14
Cc1cccc(C)c1-n1nnnc1C(c1ccnc2ccccc12)N1CCCN(C(=O)OC(C)(C)C)CC1 (stereo not drawn),n,x,x,x,n,x,x,x
S=C1Nc2ccccc2CS1,n,x,n,x,n,x,x,x

# Source: PubChem BioAssay
